The panel holds about 83,000 compounds, 20% with a hit somewhere; the sample as a whole holds those more often.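 Single-dose data. Exposure time 48 hours. Values below 10 considered active.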 Calls of active or inactive are those of the source.
Assays:
Test in all cases: NCI-60 one-dose screen, 48 h (100 = growth as untreated, 0 = no growth, -100 = all killed)
Details in all cases: 10 µM
NCI-H23 lung = system: NCI-H23 lung
NCI-H322M lung = system: NCI-H322M lung
HOP-62 NSCLC = system: HOP-62 NSCLC
NCI-H460 lung = system: NCI-H460 lung
HOP-92 NSCLC = system: HOP-92 NSCLC
NCI-H522 lung = system: NCI-H522 lung
A549/ATCC NSCLC = system: A549/ATCC NSCLC
786-0 renal = system: 786-0 renal
COLO 205 colon = system: COLO 205 colon

Measured: growth

COc1cc(OC(F)(F)F)ccc1C(=O)Nc1sc2c(c1C#N)CCC(=O)C2
inactive: NCI-H23 lung 54.5% | NCI-H322M lung 97.9% | HOP-62 NSCLC 84.8% | NCI-H460 lung 100% | HOP-92 NSCLC 95.2% | A549/ATCC NSCLC 93.5% | 786-0 renal 97.5% | COLO 205 colon 97.8%
active: NCI-H522 lung -36.3%

O=C(CSc1nnc(-c2ccc3nc(-c4ccccc4)[nH]c3c2)o1)Nc1ccc(Cl)cc1
inactive: NCI-H23 lung 21.4% | NCI-H322M lung 63.9% | HOP-62 NSCLC 62.9% | NCI-H460 lung 48.8% | HOP-92 NSCLC 79.1% | NCI-H522 lung 28.7% | A549/ATCC NSCLC 57.1% | 786-0 renal 16.9% | COLO 205 colon 73.2%

COC(=O)C[C@](O)(CCCC(C)(C)O)C(=O)O[C@H]1C(OC)=C[C@@]23CCC(=O)N2CCc2cc4c(cc2[C@@H]13)OCO4
inactive: NCI-H23 lung 101% | NCI-H322M lung 112% | HOP-62 NSCLC 93.1% | NCI-H460 lung 44.3% | HOP-92 NSCLC 116% | NCI-H522 lung 78.4% | A549/ATCC NSCLC 94.9% | 786-0 renal 97.9% | COLO 205 colon 118%

O=c1nc(-c2ccccc2)cc(-c2cc3ccccc3nc2Cl)[nH]1
active: NCI-H460 lung 2.46% | 786-0 renal -19.8%
inactive: NCI-H23 lung 33.6% | NCI-H322M lung 64.4% | HOP-62 NSCLC 42.5% | HOP-92 NSCLC 41.8% | NCI-H522 lung 51.2% | A549/ATCC NSCLC 68.9% | COLO 205 colon 45%

— PubChem BioAssay (NCI)
